From PubChem BioAssay (NCI)
Compounds without any hit were thinned out: in the full panel of roughly 83,000, 20% have a hit.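 Compound tested at a single concentration for 48 hours in 96-well plates; a percent growth value below 10 was scored as active.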

Legend:
Experiment in all cases: NCI-60 one-dose screen, 48 h (100 = growth as untreated, 0 = no growth, -100 = all killed)
HCT-15 colon = settings: 10 µM unless noted
HT29 colon = settings: 10 µM unless noted
SNB-75 CNS = settings: 10 µM unless noted
SNB-19 CNS = settings: 10 µM unless noted
U251 CNS = settings: 10 µM unless noted
PC-3 prostate = settings: 10 µM unless noted
UACC-62 melanoma = settings: 10 µM unless noted
LOX IMVI melanoma = settings: 10 µM
SK-MEL-28 melanoma = settings: 10 µM unless noted
SK-MEL-5 melanoma = settings: 10 µM unless noted

Measured: growth

O=C(O)c1c[nH]c2ccccc2c1=O
inactive: HCT-15 colon 110% | HT29 colon 97.6% | SNB-75 CNS 89.9% | SNB-19 CNS 101% | U251 CNS 93.9% | PC-3 prostate 97.6% | UACC-62 melanoma 101% | LOX IMVI melanoma 97.2% | SK-MEL-28 melanoma 102%

O=C(O)Cc1ccccn1
inactive: HCT-15 colon 99.7% | HT29 colon 103% | SNB-75 CNS 103% | SNB-19 CNS 101% | U251 CNS 99% | PC-3 prostate 102% | UACC-62 melanoma 106% | LOX IMVI melanoma 113% | SK-MEL-28 melanoma 106%

CCOc1ccc(C(=O)O)cc1
inactive: HCT-15 colon 95.7% | HT29 colon 103% | SNB-75 CNS 89.2% | SNB-19 CNS 112% | U251 CNS 103% | PC-3 prostate 91.2% | UACC-62 melanoma 104% | LOX IMVI melanoma 98.7% | SK-MEL-28 melanoma 105%

COC1(OC)C2(Cl)C(Cl)=C(Cl)C1(Cl)C1COCC12 (stereo not given)
inactive: HCT-15 colon 103% | HT29 colon 99.3% | SNB-75 CNS 86.3% | SNB-19 CNS 100% | U251 CNS 103% | SK-MEL-5 melanoma 102% | UACC-62 melanoma 97.4% | LOX IMVI melanoma 107% | SK-MEL-28 melanoma 105%

OCCNc1ccccc1
inactive: HCT-15 colon 105% | HT29 colon 104% | SNB-75 CNS 91.3% | SNB-19 CNS 116% | U251 CNS 97.6% | PC-3 prostate 95.7% | UACC-62 melanoma 109% | SK-MEL-28 melanoma 107%

CN=S(=O)(OCCCCCOS(=O)(=NC)c1ccc(C)cc1)c1ccc(C)cc1 (stereo not given)
inactive: HCT-15 colon 108% | HT29 colon 95.8% | SNB-75 CNS 77.1% | SNB-19 CNS 97.3% | U251 CNS 93.8% | PC-3 prostate 75.6% | UACC-62 melanoma 86.5% | LOX IMVI melanoma 88.1% | SK-MEL-28 melanoma 93.5%

Nc1ncnc(Nc2ccccc2)n1
inactive: HCT-15 colon 103% | HT29 colon 108% | SNB-75 CNS 104% | SNB-19 CNS 109% | U251 CNS 111% | PC-3 prostate 101% | UACC-62 melanoma 115% | LOX IMVI melanoma 104% | SK-MEL-28 melanoma 107%

CCC(C)C1CCC(O)CC1 (stereo not given)
inactive: HCT-15 colon 104% | HT29 colon 105% | SNB-75 CNS 91.7% | SNB-19 CNS 112% | U251 CNS 98.8% | PC-3 prostate 100% | UACC-62 melanoma 104% | LOX IMVI melanoma 101% | SK-MEL-28 melanoma 106%

Nc1ccccc1SC1CC(=O)N(c2ccc(Cl)c(Cl)c2)C1=O (stereo not given)
inactive: HCT-15 colon 118% | HT29 colon 96.2% | SNB-75 CNS 79.9% | SNB-19 CNS 96.6% | U251 CNS 103% | SK-MEL-5 melanoma 104% | UACC-62 melanoma 87.6% | LOX IMVI melanoma 98.5% | SK-MEL-28 melanoma 108%

S=C(NCc1ccccc1)N1CCC(CCCC2CCN(C(=S)NCc3ccccc3)CC2)CC1
inactive: HCT-15 colon 99.8% | HT29 colon 95.9% | SNB-75 CNS 101% | SNB-19 CNS 94.5% | U251 CNS 98.3% | PC-3 prostate 89.5% | UACC-62 melanoma 79.1% | SK-MEL-28 melanoma 119%

CCOC(=O)/C(C)=C\c1ccc(OC)c(OC)c1
inactive: HCT-15 colon 101% | HT29 colon 106% | SNB-75 CNS 92.9% | SNB-19 CNS 107% | U251 CNS 94% | PC-3 prostate 97.5% | UACC-62 melanoma 101% | SK-MEL-28 melanoma 108%

CC(c1ccccc1)N(C)C (stereo not given)
inactive: HCT-15 colon 109% | HT29 colon 88.2% | SNB-75 CNS 59.5% | SNB-19 CNS 100% | U251 CNS 102% | SK-MEL-5 melanoma 99.6% | UACC-62 melanoma 94.5% | LOX IMVI melanoma 113% | SK-MEL-28 melanoma 157%

Cn1c(=O)c2nc3c(=O)n(C)c(=O)n(C)c3nc2n(C)c1=O
inactive: HCT-15 colon 109% | HT29 colon 109% | SNB-75 CNS 92.4% | SNB-19 CNS 92.3% | U251 CNS 103% | PC-3 prostate 97.4% | UACC-62 melanoma 94.4% | LOX IMVI melanoma 105% | SK-MEL-28 melanoma 122%

Cn1c(=O)[nH]c2ccccc2c1=O
inactive: HCT-15 colon 101% | HT29 colon 98.4% | SNB-75 CNS 91% | SNB-19 CNS 94.3% | U251 CNS 93.6% | PC-3 prostate 130% | UACC-62 melanoma 102% | SK-MEL-28 melanoma 117%

CC(=O)c1ccc(C)cc1
inactive: HCT-15 colon 113% | HT29 colon 111% | SNB-75 CNS 90.1% | SNB-19 CNS 109% | U251 CNS 108% | SK-MEL-5 melanoma 105% | LOX IMVI melanoma 108% | SK-MEL-28 melanoma 104%
